# Tb PYK inh: blocks Trypanosoma brucei pyruvate kinase. TbPYK enzyme, Kinase-Glo Plus ATP luminescence, 45 min. Potency, µM (top dose mostly 76.8 µM), without a hit: at the highest dose activity, negative = inhibition, most hits filed as inhibitors. actives 0.12% (n = 410,000); active = well fitted curve in the direction sought with a large enough effect; inconclusive = small, poorly fitted or top-dose-only effect, or another doubt; inactive = no such curve, though single readings can be large; an effect the other way counts as inactive or inconclusive; also: potency is read from the fitted curve at half-maximal effect; % is scaled to controls: 0 for no effect and ±100 for the full control effect; nearly all actives have a fitted effect of over 50% in size
#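 TbPYK + substrate in 50 mM TEA pH 7.2, 100 mM KCl, 10 mM MgCl2, 0.05% BSA, 0.01% Tween-20; cpd pinned; ADP 130 uM final; 45 min RT; Kinase-Glo Plus 10 min; luminescence endpoint.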
# Shiga toxin inh: Shiga toxin inhibition; Vero cells, Shiga toxin protein synthesis inhibition reporter; inhibition, % at 38.7 µM; actives 9.2% (n = 290,000); in the data active = inhibition mostly above about 28%, no sharp cut-off; inactive = mostly below about 43%; also: 0% is about no effect
# CHX counter-1: counter-screen hit for Shiga toxin inhibitors, cycloheximide. AID 2314. max response, %. actives 12% (n = 300,000). cell reporter, cycloheximide protein synthesis inhibition counterscreen; in the data active = max response mostly above about 13%, no sharp cut-off; inactive = mostly below about 14%; also: read at 38.3 µM for the half of the compounds with a filed dose; 0% is about no effect
# NS1 inh: inhibitors of influenza NS1 protein function; actives 0.4% (n = 270,000); AID 2326; Potency, µM (top dose mostly 46.1 µM), for inactives: at the highest dose activity, positive = more growth; also: potency is read from the fitted curve at half-maximal effect; actives are rising curves; nearly all actives have a fitted effect of over 50% in size
#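 Recovery from NS1-induced slow growth read by OD600 in budding yeast switched to galactose assay medium (pH 6.0, -URA) at 1:100 dilution. Compound 23 nl per well; the matching strain lacking NS1 serves as control.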
# SARS PLP yeast: inhibitors of SARS-CoV papain-like protease in yeast; S. cerevisiae expressing SARS-CoV PLpro, growth rescue; Potency, µM (series often up to 32.9 µM), inactives show at the highest dose activity, positive = growth rescue, most hits filed as activators; actives 0.19% (n = 330,000); AID 485353; also: potency is read from the fitted curve at half-maximal effect; 0% is about no effect; nearly all actives have a fitted effect of over 55% in size
# LmPK inh: inhibitors of Leishmania mexicana pyruvate kinase; Q27686; purified LmPK, Kinase-Glo ATP luminescence, 1 h; Potency, µM (titrated, usually from 57.5 µM), for the others: at the highest dose activity change, negative = inhibition, most hits filed as inhibitors; actives 0.37% (n = 290,000); AID 1721; active = well fitted curve in the direction sought with a large enough effect; inconclusive = small, poorly fitted or top-dose-only effect, or another doubt; inactive = no such curve, though single readings can be large; an effect the other way counts as inactive or inconclusive; also: potency is read from the fitted curve at half-maximal effect; % is scaled to controls: 0 for no effect and ±100 for the full control effect
# Target sequence (Q27686 whole entry, looked up): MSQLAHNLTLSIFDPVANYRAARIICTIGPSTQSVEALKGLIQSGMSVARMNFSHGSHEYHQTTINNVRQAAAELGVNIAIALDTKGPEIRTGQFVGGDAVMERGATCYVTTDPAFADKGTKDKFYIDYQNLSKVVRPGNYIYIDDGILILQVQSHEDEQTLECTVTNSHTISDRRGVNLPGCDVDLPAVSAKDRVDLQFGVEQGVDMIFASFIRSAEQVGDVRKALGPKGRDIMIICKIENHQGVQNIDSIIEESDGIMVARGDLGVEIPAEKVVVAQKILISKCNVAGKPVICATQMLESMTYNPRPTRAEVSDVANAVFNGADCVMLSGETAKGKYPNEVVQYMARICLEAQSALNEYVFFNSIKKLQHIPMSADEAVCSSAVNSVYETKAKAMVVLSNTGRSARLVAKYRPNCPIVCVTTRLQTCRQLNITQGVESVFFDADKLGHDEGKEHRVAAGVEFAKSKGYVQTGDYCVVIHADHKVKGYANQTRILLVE
#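 ATP generated from ADP (0.1 mM) and PEP (0.5 mM) by 0.1 nM LmPK over 1 h at room temperature (pH 7.2 imidazole buffer) was detected by coupled luciferase luminescence. Values were normalized to uninhibited and no-enzyme wells.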
# CHX counter-2: protein synthesis counter-screen activity for Shiga toxin hits; actives 3% (n = 510); Potency, µM (titrated, usually from 38.3 µM), inactives show at the top dose activity (activation), usual class: activators; AID 2318; shares compounds with Shiga toxin inh; Cycloheximide counterscreen, protein synthesis reporter, Shiga toxin assay; also: potency is read from the fitted curve at half-maximal effect; 0% is about no effect
# An asterisk follows results filed as active; ? = inconclusive; / = no result given; + = active, no number; [ ] = dose if it differs, or a comment. Only a selection was taken, and hits are over-represented in it overall. Unless noted, calls follow the shape of the full dose curve.
SMILES,Tb PYK inh,Shiga toxin inh,CHX counter-1,NS1 inh,SARS PLP yeast,LmPK inh,CHX counter-2
COC(=O)c1ccc(NC(=O)Cc2ccc(F)cc2)cc1,1.5%,151.3*,13.6,-6.0%,-1.9%,-2.6%,?
O=C1NC(=Nc2ccc(O)cc2)S/C1=C\C=C\c1ccco1,1.6%,47.2*,2.5,6.6%,0.5%,5.2%,?
Nc1nc(-c2ccc3c(c2)CCC(=O)N3)cs1,-3.6%,42.0*,7.1,/,1.1%,-16.8%,?
COc1cccc(CC(=O)Nc2cccc3ccccc23)c1,-2.8%,-8.2,-3.4,-9.4%,2.0%,0.4%,/
CSc1ccc(CCNC(=O)C2=C(C)C(=O)OC23CCCCC3)cc1,3.3%,/,/,/,/,/,/
CNC(=O)C(C)Sc1ccc(S(=O)(=O)N2CCOCC2)cn1 (stereo unspecified),-4.5%,/,/,/,6.9%,/,/
CN(Cc1ccc(Cl)cc1Cl)C(=O)C1CSC2(C)CCC(=O)N12 (stereo unspecified),4.0%,/,/,/,/,/,/
C=CCN(C/C(=N\O)c1sc(C(=O)OCC)nc1C)c1cccc(Br)c1,0.9%,/,/,/,/,/,/
O=C(Cc1c[nH]c2ccccc12)NCc1ccc(Cl)cc1,4.1%,29.9*,10.1,-19.8%,-1.7%,-9.7%,7.5%
Cc1ccc2c(c1)N(CC(=O)N1CCCC1)C(=O)CO2,-0.7%,34.6*,3.2,16.2%,0.6%,3.2%,-0.6%
CCOC(=O)C1=C(O)/C(=C\c2ccc(CNC(=O)C(=O)Nc3ccccc3)o2)N=C1C,-12.4%,42.3*,4.1,25.9%,-2.9%,2.0%,0.6%
O=C(Nc1nc2c(s1)CCCC2)c1cc(-c2ccncc2)nc2ccccc12,-1.4%,-1.9,1.6,9.1%,-6.9%,2.6%,/
O=C(C[n+]1ccc(CCSc2ccc(F)cc2)cc1)c1ccccc1,-2.3%,-2.1,4.5,/,-0.4%,1.2%,/
CC(C)(C)C1CCC(C(=O)OCC(=O)c2ccc[nH]2)CC1 (stereo unspecified),-3.7%,27.0*,8.3,-38.1%,11.6%,2.5%,0.3%
O=C(Nc1cccc(-c2cnc3ccccc3n2)c1)c1ccccc1,-5.0%,47.0,31.2,-11.3%,11.9%,12.1%,/
COc1ccc(/C=C/c2nnc(NC(=O)CSc3ccc(Cl)cc3)s2)cc1,-9.1%,37.3*,8.3,2.5%,-9.6%,0.3%,?
O=c1[nH]nc(CNc2ccc(C(F)(F)F)cc2)c2ccccc12,-3.7%,29.4*,15.3,/,?,6.5%,?
O=C(Nc1nnc(Cc2ccccc2)s1)C1CCC1,0.0%,20.5,0.3,-15.4%,9.3%,0.3%,/
COc1cccc(/C=C/C(=O)c2cccc([N+](=O)[O-])c2)c1,2.2%,50.7*,7.2,-54.2%,-1.3%,-8.3%,-0.3%
C#Cc1cccc(C(=O)N(Cc2cccnc2)CC2CCCN(C3CCCCC3)C2)c1 (stereo unspecified),2.4%,/,/,/,/,/,/
CCCn1nnc(NC(=O)COc2ccc(C3CCCCC3)cc2)n1,3.2%,75.4*,-4.0,-49.1%,-7.6%,0.9%,-0.5%
COc1ccccc1CN1COc2ccc3c(C)cc(=O)oc3c2C1,-2.4%,/,/,/,/,/,/
COc1cccc(CNC(=O)CSc2n[nH]c(-c3ccccc3Cl)n2)c1OC,1.9%,/,/,/,/,/,/
COc1ccc(C2=NN(C(=O)c3ccco3)C(c3cc4ccccc4nc3Cl)C2)cc1 (stereo unspecified),-7.3%,27.6*,5.5,?,-2.1%,2.4%,-0.2%
CC(=O)N[C@@H](Cc1c[nH]c2ccccc12)C(=O)OCC(=O)Nc1ccc(Cl)c(S(=O)(=O)N(C)C)c1,0.7%,43.0*,9.4,/,-0.6%,1.6%,4.1%
CC(=O)[C@@H]1[C@@H]2C(=O)N(c3ccc(F)c(Cl)c3)C(=O)[C@@H]2C2c3ccccc3C=CN21 (stereo partly specified),/,+,-2.5,15.1%,13.7%,5.2%,-0.8%
CCN(CC)CC(=O)Nc1ccc(-c2nc3cc(NC(=O)CN(CC)CC)ccc3o2)cc1,-1.3%,80.5*,8.1,4.2%,14.1%,-1.2%,1.8%
Cc1noc(C)c1-c1ccc(C(=O)NCc2cccs2)c2occc12,2.1%,/,/,/,/,/,/

# High-throughput results: PubChem, National Center for Advancing Translational Sciences (NCATS)
